Experimental data: ChEMBL document CHEMBL3433997, “St. Jude Leishmania screening dataset” (2016)

Biological target: Glucose transporter (Leishmania mexicana) (UniProt O61059)
Experiment: ST_JUDE_LEISH: Cytotoxicity at 2uM final concentration against transgenic Leishmania Mexicana promastigotes LmGT2 that are glucose transport deficient and complemented with the L. Mexicana glucose transporter 2. Activity is measured by DNA content using SYBR green in vitro
Assay type: functional

| SMILES | inhibition [%] |
| --- | --- |
| CN(C)C(CNC(=O)c1cc(-c2ccncc2)c(-c2ccc(NC(=O)Nc3cccc(Cl)c3)cc2)o1)c1ccccc1 (stereo not given) | 0.81 |
| CS(=O)(=O)CCNCc1ccc(-c2ccc3c(Nc4ccc(Cl)cc4F)ccnc3c2)o1 | 4.36 |
| NC(=O)N1CCN(Cc2ccc(Br)cc2)CC1 | 1 |
| CC(=O)c1sc(Cc2nc3ccccc3s2)nc1C | -1.55 |
| CN1CCC(NCc2ccc(-c3ccc(S(=O)(=O)NCc4ccccc4)cc3)cc2)CC1 | -3.56 |
| O=c1[nH]ccc2nc(N[C@@H]3CCNC3)nc(Nc3ccc4c(c3)S(=O)(=O)CC4)c12 | 4.85 |
| CN(C)c1ccc(-c2csc(C(=O)NCC3CCN(Cc4ccc(C(C)(C)C)cc4)C3)c2)cc1 (stereo not given) | -1.57 |
| NC(=O)c1cccc(-n2ccc3cc(CNC4Cc5ccccc5C4)ccc32)c1 | 8.72 |
| COc1cccc(-c2cc(-c3ccc(NC(=O)c4ccccc4)cc3)c3c(N)ncnc3n2)c1 | -2.31 |
| NC1CCN(c2cnn(Cc3cccc(NC(=O)Nc4ccc(-c5ccccc5)cc4)c3)c(=O)c2Cl)CC1 | 2.25 |
| CCCCCCC(C)c1cc(OCCN(CC)CC)c2c(c1)OC(C)(C)C=C2c1ccncc1 (stereo not given) | -1.02 |
| O=C(NC1CCN(Cc2ccc(O)cc2)CC1)c1ccc(Cl)c(Cl)c1 | -3.12 |
| NC(=O)c1ccccc1Nc1nc(Nc2cccc(N3CCN(CCO)CC3)c2)ncc1Cl | 57.8 |
| Cc1nc(-c2ccc(-c3ccc(NC(=O)c4coc5ccc(N6CC(C)NC(C)C6)cc45)cc3)c(C)c2)no1 (stereo not given) | 6.24 |
| Fc1cccc(COc2ccc(Nc3ncnc4sc(C#Cc5ncc[nH]5)cc34)cc2Cl)c1 | -0.59 |
| Cc1cccc2nc(-c3ccc(-c4cccc(CNC(C)C)c4)s3)[nH]c12 | 3.77 |
| CSc1sc(NC(=O)Nc2cccc(C(F)(F)F)c2)cc1C#N | 1.15 |
| CC(C)(C)c1ccc(NC(=O)c2ccc(CN3CCCN(Cc4cccc(Cl)c4)CC3)cc2)cc1 | 1.91 |
| COc1cccc2c(NN=Cc3ccc(Cl)cc3)ccnc12 | 2.21 |
| CC(=O)Nc1ccc(C(=O)NC2CCN(c3ccnc4cc(Cl)ccc34)C2)cc1 (stereo not given) | 1.4 |

| SMILES | inhibition [%] |
| --- | --- |
| CNC(=O)c1cnc(Nc2ccc(OCC(O)CN(C)C)cc2)nc1Nc1cccc(OC)c1 (stereo not given) | 4.47 |
| CCOc1cc2ncnc(Nc3ccc(OCc4ccccc4OC)c(OC)c3)c2cc1OCC | 0.35 |
| CCN(CCCN1CCCCC1)c1cc(C)nc(Nc2ccc(C)cc2)n1 | 0.31 |
| CC1CN(c2ccc(NC(=O)c3ccsc3)cc2C(=O)N2CCN(Cc3ccc(C(C)(C)C)cc3)CC2)CC(C)O1 (stereo not given) | 0.3 |
| CCCc1ccc(S(=O)(=O)NC2CCN(c3ccnc(Nc4ccc(F)cc4)n3)C2)cc1 (stereo not given) | 1.48 |
| CC(C)(C)c1ccc(NC(=O)c2cccc(CN3CCCN(Cc4cccc(O)c4)CC3)c2)cc1 | 1.99 |
| O=C(NC1CCN(c2ccnc3cc(Cl)ccc23)C1)c1ccccc1F (stereo not given) | 2.72 |
| Cc1cc(-c2cnc(N)c(-c3ccc(N4CCN(C)CC4)nc3)c2)cc(C)c1O | 0.74 |
| C[C@@H](Oc1cc(-n2cnc3ccc(NC(=O)NC(C)(C)C)cc32)sc1C(N)=O)c1ccccc1Cl | 2.98 |
| CC(C)N1CCC(NC(=O)N2CCCN(c3ncnc4cc(-c5ccccc5)sc34)CC2)CC1 | 0.31 |
| CC(C)CN1CCCN(Cc2cccc(NC(=O)c3ccc(-c4ccccc4)cc3)c2)CC1 | -5.07 |
| Cc1noc(C)c1-c1cccc(CNCc2cccc(-c3csc(-c4nc5ccccc5[nH]4)c3)c2)c1 | 1.31 |
| Oc1ccc(OCc2ccccn2)cc1 | 4.04 |
| COc1ccc(O)c(C(=O)NCCc2ccc(OC)c(-c3ccc(C(C)(C)C)cc3)c2)c1 | 4.69 |
| O=C(NC(Nc1ccc([N+](=O)[O-])cc1)C(Cl)(Cl)Cl)c1ccc(Cl)cc1 (stereo not given) | -2.78 |
| O=C(Nc1ccc(Cn2ncc(N3CCCNCC3)c(Cl)c2=O)cc1)Nc1cc(F)cc(C(F)(F)F)c1 | 0.99 |
| CC(C)C[C@H]1C(=O)N[C@H](C2Cc3ccccc3C2)C(=O)N1[C@@H](C(=O)Nc1ccccc1OCc1ccccc1)c1ccc(F)cc1F | -0.16 |
| O=C(Nc1ccc(Cl)cn1)c1sc2ccccc2c1O | 0.99 |
| COc1ccc(CCC(C)(C)NCC(O)c2cccc(C(F)(F)F)c2)cc1 (stereo not given) | 5.12 |
| CCCCCCN1CCC(NCc2ccc(C(F)(F)F)cc2)CC1 | 5.77 |
